What was measured:
Experiment in all cases: log2 ratio of Biotin-Ahx-Ub-VS probe labelling (fragment/DMSO); higher = less target engagement (more negative = stronger competition), active = hit call of the paper (q ≤ 0.05, log2 ratio ≤ -1)
Details in all cases: compound concentration: 200 uM; treatment time: 3 h
[1] = target: T1, USP42 (UniProt Q9H9J4)
T1 sequence (whole entry): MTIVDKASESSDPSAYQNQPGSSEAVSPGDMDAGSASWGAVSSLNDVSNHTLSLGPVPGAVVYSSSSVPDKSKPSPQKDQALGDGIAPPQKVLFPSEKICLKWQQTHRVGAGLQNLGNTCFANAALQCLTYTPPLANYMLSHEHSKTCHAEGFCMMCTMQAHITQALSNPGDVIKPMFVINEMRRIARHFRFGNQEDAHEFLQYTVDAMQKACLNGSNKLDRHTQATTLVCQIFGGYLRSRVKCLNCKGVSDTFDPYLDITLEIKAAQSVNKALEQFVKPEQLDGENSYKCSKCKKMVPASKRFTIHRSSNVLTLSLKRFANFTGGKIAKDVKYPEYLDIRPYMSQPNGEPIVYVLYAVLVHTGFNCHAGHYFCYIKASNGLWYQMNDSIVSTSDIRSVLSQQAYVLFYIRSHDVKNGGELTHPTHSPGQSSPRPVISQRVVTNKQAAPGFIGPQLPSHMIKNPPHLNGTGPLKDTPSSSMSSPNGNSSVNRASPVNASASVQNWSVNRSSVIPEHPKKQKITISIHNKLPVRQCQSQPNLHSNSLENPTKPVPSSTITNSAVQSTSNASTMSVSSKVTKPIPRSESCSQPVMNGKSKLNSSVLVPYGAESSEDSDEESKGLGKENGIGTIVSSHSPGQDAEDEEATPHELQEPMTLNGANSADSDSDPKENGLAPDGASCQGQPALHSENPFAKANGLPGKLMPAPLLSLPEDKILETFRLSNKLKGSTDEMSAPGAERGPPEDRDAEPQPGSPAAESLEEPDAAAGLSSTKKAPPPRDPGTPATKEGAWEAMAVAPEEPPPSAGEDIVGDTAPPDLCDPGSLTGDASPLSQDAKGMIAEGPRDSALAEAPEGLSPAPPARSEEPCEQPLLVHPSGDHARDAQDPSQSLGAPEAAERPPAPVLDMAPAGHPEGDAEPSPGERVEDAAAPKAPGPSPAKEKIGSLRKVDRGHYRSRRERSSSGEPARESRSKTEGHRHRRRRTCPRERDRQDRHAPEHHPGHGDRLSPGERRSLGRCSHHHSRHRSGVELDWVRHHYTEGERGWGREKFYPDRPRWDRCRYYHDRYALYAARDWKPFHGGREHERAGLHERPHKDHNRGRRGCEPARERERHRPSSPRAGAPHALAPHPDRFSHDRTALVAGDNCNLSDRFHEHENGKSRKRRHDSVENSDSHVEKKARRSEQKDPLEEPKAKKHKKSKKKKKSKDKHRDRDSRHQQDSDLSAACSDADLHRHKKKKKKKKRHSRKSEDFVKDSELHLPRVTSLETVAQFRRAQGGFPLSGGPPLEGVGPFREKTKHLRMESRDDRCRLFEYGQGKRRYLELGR
How it was run: (§1)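 Each value is an average log2 ratio of fragment to vehicle, tested by unpaired t-test. The underlying Spectronaut label-free quantities were global-median-normalised, and only proteins with ≥2 unique peptides were included. Triplicate HEK293T lysate samples (495 µg) were exposed to fragment at 200 µM or vehicle for 3 h, then to Biotin-Ahx-Ub-VS at 0.5 µM final for 1 h, before NeutrAvidin enrichment of labelled DUBs, LysC and trypsin digestion, and diaPASEF LC-MS/MS.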

[2] = target: USP46 (UniProt P62068)
Chain of USP46 (P62068 whole entry): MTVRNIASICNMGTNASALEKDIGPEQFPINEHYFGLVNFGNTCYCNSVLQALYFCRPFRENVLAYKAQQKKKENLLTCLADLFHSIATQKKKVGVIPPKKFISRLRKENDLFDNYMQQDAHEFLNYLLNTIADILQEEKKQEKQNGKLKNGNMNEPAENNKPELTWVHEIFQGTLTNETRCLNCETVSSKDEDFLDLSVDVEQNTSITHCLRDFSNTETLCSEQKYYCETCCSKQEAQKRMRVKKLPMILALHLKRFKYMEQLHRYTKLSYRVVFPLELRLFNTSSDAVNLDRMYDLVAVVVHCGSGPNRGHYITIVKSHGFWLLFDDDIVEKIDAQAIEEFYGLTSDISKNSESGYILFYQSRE
How it was run: as §1

[3] = target: T2, USP47 (UniProt Q96K76)
T2 sequence (whole entry): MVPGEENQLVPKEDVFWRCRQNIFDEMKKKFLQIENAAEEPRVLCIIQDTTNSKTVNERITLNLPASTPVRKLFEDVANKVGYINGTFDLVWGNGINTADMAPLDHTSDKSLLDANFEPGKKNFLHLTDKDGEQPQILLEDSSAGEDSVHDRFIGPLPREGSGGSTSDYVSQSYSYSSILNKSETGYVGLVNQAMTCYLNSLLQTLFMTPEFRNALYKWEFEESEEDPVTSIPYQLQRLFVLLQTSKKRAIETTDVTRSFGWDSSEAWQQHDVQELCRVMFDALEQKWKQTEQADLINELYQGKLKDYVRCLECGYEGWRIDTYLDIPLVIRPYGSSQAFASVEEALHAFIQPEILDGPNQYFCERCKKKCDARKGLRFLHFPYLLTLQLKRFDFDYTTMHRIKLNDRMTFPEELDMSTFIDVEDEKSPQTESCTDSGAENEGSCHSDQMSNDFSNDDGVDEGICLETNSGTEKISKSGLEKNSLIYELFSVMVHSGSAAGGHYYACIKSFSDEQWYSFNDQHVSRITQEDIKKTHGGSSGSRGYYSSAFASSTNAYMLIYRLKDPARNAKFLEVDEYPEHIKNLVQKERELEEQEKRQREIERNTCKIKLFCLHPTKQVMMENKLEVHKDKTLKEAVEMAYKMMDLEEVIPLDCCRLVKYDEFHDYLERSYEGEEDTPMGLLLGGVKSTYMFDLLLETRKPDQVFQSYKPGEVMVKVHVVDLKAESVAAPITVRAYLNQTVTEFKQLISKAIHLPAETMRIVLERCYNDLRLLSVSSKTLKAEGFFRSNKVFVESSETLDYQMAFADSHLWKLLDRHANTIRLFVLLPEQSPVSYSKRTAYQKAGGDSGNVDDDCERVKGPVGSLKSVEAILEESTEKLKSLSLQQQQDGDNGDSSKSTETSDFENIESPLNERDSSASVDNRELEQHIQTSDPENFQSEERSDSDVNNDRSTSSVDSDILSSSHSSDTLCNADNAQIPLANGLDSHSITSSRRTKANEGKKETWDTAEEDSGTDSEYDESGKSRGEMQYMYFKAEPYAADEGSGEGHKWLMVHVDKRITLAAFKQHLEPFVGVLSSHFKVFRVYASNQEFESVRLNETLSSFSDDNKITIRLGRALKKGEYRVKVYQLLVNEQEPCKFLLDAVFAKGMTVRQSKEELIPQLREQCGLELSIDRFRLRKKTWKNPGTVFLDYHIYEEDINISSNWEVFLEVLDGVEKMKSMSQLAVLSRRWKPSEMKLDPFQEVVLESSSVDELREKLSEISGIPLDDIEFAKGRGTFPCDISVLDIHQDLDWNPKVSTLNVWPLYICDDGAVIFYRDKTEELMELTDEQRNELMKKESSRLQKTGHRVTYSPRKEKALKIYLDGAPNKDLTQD
How it was run: as §1

[4] = target: T3, USP48 (UniProt Q86UV5)
T3 sequence (whole entry): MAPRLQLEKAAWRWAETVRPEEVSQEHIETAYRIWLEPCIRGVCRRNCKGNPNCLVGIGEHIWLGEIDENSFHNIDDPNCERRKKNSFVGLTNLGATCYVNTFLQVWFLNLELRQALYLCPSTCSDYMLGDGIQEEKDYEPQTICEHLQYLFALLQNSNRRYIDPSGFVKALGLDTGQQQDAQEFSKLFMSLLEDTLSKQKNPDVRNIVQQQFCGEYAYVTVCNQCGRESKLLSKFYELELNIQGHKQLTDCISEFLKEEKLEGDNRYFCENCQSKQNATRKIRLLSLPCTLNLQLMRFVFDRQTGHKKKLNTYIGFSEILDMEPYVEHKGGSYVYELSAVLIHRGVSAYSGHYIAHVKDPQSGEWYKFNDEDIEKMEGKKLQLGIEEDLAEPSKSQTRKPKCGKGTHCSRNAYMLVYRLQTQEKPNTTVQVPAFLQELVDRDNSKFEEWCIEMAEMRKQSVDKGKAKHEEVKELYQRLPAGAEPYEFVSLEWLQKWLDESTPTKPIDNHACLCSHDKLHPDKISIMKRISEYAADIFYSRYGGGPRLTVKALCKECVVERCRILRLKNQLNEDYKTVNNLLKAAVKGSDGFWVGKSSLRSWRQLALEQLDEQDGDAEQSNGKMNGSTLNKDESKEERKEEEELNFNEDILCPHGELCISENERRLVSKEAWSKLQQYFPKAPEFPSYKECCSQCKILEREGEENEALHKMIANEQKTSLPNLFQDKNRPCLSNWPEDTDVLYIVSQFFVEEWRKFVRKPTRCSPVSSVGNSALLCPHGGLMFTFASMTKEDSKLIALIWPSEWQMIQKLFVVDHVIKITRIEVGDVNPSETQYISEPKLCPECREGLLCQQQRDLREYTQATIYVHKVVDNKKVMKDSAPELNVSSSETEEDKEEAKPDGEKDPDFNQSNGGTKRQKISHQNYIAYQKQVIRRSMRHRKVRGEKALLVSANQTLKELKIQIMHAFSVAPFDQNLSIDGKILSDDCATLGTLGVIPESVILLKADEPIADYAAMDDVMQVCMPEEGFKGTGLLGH
How it was run: as §1

[5] = target: T4, USP5 (UniProt P45974)
T4 sequence (whole entry): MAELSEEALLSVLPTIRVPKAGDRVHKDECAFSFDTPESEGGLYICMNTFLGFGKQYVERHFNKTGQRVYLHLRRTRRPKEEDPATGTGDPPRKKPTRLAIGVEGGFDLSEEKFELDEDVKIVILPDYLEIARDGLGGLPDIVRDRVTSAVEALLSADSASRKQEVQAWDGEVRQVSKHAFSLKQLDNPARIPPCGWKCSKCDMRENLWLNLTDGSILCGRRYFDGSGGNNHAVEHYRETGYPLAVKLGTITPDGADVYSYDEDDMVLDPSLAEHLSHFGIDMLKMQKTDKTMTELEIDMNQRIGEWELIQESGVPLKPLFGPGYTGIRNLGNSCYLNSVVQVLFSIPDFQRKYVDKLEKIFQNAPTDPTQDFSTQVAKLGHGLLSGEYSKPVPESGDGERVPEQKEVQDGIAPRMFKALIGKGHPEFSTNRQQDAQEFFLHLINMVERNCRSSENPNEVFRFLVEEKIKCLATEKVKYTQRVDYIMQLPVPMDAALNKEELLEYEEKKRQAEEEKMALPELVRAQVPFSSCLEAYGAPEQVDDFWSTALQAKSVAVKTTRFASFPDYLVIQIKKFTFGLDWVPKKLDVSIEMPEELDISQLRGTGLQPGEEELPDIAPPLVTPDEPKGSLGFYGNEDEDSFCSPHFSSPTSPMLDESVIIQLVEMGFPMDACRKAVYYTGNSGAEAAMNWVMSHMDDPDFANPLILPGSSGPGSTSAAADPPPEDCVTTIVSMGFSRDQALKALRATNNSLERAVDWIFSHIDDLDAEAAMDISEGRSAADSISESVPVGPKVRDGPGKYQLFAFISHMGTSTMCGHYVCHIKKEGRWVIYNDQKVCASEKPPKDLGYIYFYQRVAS
How it was run: as §1

[6] = target: USP54 (UniProt Q70EL1)
How it was run: as §1

[7] = target: USP7 (UniProt Q93009)
Chain of USP7 (Q93009 whole entry, looked up): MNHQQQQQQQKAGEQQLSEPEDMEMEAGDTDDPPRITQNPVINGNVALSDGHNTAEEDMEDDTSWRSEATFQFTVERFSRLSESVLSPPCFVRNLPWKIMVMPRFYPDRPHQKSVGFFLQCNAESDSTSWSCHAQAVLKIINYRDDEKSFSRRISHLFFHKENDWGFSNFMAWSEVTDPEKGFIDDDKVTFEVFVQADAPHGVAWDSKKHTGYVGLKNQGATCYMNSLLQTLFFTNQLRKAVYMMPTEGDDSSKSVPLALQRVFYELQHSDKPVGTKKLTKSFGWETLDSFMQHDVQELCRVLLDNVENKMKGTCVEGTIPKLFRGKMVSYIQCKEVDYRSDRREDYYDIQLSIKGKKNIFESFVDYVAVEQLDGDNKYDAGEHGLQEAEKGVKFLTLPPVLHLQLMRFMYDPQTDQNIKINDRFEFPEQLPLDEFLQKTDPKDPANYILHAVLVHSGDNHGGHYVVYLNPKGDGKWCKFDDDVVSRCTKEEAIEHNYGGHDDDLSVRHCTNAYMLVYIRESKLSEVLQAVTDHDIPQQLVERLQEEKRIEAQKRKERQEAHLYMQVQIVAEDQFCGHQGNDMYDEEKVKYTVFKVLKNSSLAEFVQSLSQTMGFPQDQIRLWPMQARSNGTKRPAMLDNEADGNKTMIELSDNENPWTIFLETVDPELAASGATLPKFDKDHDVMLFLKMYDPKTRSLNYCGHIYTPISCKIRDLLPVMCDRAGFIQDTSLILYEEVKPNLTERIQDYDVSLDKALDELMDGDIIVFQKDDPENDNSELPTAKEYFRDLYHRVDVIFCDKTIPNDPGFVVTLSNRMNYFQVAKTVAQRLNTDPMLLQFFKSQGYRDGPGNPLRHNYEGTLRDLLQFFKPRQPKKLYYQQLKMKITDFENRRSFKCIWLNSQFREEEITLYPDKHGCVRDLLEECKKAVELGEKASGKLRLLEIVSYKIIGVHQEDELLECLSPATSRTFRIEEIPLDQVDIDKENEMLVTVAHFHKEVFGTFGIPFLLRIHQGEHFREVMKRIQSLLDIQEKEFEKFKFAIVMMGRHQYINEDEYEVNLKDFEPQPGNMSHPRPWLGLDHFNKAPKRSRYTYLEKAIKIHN
How it was run: as §1

[8] = target: T5, USP8 (UniProt P40818)
T5 sequence (whole entry): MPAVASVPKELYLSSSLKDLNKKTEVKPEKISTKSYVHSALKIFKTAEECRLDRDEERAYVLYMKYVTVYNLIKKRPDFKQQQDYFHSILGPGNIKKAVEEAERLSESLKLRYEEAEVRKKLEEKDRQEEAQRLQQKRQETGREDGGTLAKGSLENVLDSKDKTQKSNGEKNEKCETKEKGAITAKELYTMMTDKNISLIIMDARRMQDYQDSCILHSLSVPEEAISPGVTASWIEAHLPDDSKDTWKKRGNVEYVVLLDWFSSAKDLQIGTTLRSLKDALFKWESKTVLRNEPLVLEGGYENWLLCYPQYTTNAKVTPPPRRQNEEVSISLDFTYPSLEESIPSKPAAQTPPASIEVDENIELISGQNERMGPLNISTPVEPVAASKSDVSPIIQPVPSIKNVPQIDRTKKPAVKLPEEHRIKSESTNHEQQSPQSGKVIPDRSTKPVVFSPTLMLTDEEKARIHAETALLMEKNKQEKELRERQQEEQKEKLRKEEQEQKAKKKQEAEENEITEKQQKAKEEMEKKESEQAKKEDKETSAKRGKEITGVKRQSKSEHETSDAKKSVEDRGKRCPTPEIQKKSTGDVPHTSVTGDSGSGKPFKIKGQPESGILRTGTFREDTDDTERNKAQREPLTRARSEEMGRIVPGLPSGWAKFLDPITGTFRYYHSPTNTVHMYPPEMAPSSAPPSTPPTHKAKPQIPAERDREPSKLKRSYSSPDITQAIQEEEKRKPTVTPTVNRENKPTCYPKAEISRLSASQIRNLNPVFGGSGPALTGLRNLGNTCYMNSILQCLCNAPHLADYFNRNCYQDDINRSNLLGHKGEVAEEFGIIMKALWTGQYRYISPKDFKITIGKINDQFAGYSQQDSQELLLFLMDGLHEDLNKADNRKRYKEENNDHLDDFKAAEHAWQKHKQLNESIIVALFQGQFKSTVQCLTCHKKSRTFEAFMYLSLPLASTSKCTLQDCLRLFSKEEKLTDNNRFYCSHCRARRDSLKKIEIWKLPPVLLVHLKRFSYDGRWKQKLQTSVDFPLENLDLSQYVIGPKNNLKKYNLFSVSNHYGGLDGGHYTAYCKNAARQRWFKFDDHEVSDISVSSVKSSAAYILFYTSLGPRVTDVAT
How it was run: as §1

[9] = target: USP9X (UniProt Q93008)
Chain of USP9X (Q93008 whole entry): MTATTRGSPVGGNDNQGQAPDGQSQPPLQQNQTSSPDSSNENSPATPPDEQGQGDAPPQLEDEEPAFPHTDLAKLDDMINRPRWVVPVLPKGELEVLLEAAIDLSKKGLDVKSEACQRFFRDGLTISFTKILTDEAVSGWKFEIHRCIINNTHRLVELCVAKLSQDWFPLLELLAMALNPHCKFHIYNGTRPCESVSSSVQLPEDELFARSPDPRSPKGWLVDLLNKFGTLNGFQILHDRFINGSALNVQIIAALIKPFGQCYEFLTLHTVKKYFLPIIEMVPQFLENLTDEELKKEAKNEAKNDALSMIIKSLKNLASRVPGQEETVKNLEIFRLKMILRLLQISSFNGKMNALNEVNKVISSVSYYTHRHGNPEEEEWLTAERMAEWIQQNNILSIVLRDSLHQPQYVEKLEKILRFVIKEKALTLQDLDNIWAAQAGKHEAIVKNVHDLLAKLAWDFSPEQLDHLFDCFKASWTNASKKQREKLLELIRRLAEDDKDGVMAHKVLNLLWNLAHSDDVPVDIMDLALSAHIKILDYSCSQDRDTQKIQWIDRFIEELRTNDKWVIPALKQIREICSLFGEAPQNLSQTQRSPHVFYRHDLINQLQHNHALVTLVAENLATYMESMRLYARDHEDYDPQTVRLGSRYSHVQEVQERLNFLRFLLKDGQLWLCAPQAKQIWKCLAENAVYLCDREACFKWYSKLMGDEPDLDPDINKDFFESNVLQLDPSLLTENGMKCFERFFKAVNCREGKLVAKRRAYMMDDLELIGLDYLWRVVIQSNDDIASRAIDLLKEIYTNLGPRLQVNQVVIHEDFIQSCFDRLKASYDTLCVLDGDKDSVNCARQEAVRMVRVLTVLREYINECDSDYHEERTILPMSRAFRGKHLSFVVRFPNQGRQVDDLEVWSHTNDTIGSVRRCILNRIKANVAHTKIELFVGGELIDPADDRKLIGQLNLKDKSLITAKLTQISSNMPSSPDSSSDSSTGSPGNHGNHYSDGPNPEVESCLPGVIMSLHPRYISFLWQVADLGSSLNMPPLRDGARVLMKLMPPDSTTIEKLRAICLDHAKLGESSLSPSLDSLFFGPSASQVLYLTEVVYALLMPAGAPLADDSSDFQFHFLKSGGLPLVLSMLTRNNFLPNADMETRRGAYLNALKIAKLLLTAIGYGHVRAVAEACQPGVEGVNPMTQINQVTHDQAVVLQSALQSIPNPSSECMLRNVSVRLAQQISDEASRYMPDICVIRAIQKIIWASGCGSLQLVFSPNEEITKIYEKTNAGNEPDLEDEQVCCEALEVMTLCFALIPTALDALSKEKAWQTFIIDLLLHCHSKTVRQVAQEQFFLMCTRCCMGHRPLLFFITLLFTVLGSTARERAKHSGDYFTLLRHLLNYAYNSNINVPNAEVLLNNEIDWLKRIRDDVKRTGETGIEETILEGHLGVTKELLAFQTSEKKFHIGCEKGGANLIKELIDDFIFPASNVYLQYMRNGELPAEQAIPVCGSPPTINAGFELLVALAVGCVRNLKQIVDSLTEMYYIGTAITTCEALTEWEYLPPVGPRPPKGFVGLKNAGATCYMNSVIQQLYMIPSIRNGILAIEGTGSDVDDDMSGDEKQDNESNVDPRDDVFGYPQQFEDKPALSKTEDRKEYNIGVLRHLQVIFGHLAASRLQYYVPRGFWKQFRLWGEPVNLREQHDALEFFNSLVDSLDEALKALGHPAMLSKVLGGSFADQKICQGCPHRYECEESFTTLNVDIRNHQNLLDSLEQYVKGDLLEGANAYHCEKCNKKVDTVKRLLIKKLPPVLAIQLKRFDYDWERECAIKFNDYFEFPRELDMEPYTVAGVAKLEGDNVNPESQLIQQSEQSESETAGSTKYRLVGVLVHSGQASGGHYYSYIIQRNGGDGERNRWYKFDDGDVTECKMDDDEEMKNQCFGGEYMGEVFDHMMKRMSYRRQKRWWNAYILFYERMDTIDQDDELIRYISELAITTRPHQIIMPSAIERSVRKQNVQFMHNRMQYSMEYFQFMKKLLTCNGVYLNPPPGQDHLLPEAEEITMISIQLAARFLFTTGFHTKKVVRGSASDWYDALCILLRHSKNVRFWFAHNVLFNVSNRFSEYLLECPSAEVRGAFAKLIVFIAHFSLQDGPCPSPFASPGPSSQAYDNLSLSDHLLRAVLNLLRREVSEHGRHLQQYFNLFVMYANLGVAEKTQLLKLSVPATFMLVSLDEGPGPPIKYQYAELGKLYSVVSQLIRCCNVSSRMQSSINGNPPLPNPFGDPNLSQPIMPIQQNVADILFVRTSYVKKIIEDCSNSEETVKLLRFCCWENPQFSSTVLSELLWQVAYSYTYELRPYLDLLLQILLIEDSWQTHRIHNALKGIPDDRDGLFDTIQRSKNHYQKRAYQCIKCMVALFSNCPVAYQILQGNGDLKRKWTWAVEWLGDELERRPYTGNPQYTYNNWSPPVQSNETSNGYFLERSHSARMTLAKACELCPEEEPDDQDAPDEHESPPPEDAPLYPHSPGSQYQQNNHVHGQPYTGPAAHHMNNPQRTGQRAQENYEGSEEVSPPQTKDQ
How it was run: as §1

[10] = target: UniProt O00487
Chain of UniProt O00487 (O00487 whole entry): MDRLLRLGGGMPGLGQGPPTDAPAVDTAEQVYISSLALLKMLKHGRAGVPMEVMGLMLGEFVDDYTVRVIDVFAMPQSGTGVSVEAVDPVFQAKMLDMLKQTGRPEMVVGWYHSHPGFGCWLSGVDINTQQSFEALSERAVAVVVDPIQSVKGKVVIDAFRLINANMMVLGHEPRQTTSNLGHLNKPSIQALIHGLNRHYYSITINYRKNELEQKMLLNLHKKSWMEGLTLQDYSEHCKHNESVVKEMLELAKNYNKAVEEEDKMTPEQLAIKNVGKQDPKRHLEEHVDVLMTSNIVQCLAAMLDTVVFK
How it was run: as §1

Measured: log2 ratio of Biotin-Ahx-Ub-VS probe labelling

C[C@H]1CN(C(=O)CCl)CCN1C(=O)c1cnn(C)c1.Cl
inactive: [1] 0.109 | [2] -0.0724 | [3] -0.522 | [4] -0.436 | [5] 0.184 | [6] -0.0291 | [7] -0.353 | [8] -0.184 | [9] -0.221 | [10] -0.129
